# Calls of active or inactive are those of the source.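 The calls were made as follows, unless noted: active = thallium flux through the channel raised or lowered by more than 3 SD from vehicle-only wells, actives on both sides; inactive = the rest.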
# How the values were obtained:
# [1] = glutamate transport activators, MN-1 cells, MN-1 cell line (AID 1612); details: MN-1 motor neuron cells, stronger effect = higher value;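 also: tested at 1 µM final; 0% = mean of DMSO vehicle wells on each plate; positive means more glutamate uptake than control and negative means less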
# [2] = 75Q-TubH aggregate inhibition, S. cerevisiae, yeast (AID 1616); details: S. cerevisiae 75Q-TubH polyglutamine aggregation suppression; stronger effect = higher value
# [3] = modulation of C. elegans fzo-1 (AID 1259413; call rule not given here;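 also: fzo-1 mutant C. elegans worms in liquid wells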); details: C. elegans fzo-1 modulator screen, mean read-out; stronger effect = higher value
# [4] = system: F380Y; experiment: BK channel mutant inhibitors and activators – cell-based, U2OS BacMam, thallium flux, beta subunits, selectivity assay, profiling panel (AID 1259406); details: U2OS BacMam BK variants, at 30 µM;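 also: initial slope of Thallos dye fluorescence rise after thallium is added; log ratio against the mean of 0.3% DMSO vehicle wells on the same plate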
# [5] = system: F380Y/beta1; experiment: as above; details: U2OS BacMam BK variants, at 30 µM
# [6] = system: F380Y/beta2Delta; experiment: as above; details: U2OS BacMam BK variants, at 30 µM
# [7] = system: F380Y/beta4; experiment: as above; details: U2OS BacMam BK variants, at 30 µM
# [8] = target: Calcium-activated potassium channel subunit alpha-1 (Homo sapiens) + Leucine-rich repeat-containing protein 26 (Homo sapiens) (UniProt Q12791+Q2I0M4); experiment: as above; details: U2OS BacMam BK variants, F380Y/Slo1WT/gamma1, at 30 µM
# [9] = system: R275C; experiment: as above; details: U2OS BacMam BK variants, at 30 µM
# [10] = system: R275C/beta1; experiment: as above; details: U2OS BacMam BK variants, at 30 µM
# [11] = system: R275C/beta2Delta; experiment: as above; details: U2OS BacMam BK variants, at 30 µM
# [12] = system: R275C/beta4; experiment: as above; details: U2OS BacMam BK variants, at 30 µM
# [13] = system: R275C/Slo1WT/beta2; experiment: as above; details: U2OS BacMam BK variants, at 30 µM
# Sequence of Calcium-activated potassium channel subunit alpha-1 (Homo sapiens) + Leucine-rich repeat-containing protein 26 (Homo sapiens) (Q2I0M4 whole entry, looked up, one chain of several): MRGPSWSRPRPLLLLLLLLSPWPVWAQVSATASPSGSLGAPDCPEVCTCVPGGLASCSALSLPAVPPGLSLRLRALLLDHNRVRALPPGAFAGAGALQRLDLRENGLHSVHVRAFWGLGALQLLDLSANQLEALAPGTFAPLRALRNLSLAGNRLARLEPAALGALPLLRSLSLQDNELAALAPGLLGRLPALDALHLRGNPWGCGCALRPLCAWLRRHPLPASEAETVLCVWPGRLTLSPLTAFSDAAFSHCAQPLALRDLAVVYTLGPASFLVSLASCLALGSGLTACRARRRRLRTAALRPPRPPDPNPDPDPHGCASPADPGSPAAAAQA
SMILES,glutamate uptake change [1] [%],aggregation suppression score [2],mean signal [3],log fold change Tl+ flux [4],log fold change Tl+ flux [5],log fold change Tl+ flux [6],log fold change Tl+ flux [7],log fold change Tl+ flux [8],log fold change Tl+ flux [9],log fold change Tl+ flux [10],log fold change Tl+ flux [11],log fold change Tl+ flux [12],log fold change Tl+ flux [13]
CN(C)C(=S)SSC(=S)N(C)C,7.76,0.0152,–,–,–,–,–,–,–,–,–,–,–
Clc1ccc(COC(Cn2ccnc2)c2ccc(Cl)cc2Cl)c(Cl)c1 (stereo not given),5.65,0.00246,182 (inactive),-0.0473 (inactive),-0.101 (inactive),-0.0262 (inactive),-0.445 (active),0.0222 (inactive),-0.0411 (inactive),0.0424 (inactive),-0.0245 (inactive),0.0768 (inactive),0.0237 (inactive)

# From PubChem BioAssay
